Bioassay records: PubChem BioAssay, The Scripps Research Institute Molecular Screening Center
TEAD-YAP inh: TEAD-YAP interaction inhibition; 640,000 tested, 1.4% active; inhibition, % at 9.12 µM; HEK-TIYL cells, TEAD-Gal4/YAP UAS-luciferase luminescence; in the data active = inhibition above about 32%
MITF inh: inhibitors of human MITF. O75030. AlphaScreen MITF homodimerization, bead proximity signal. inhibition, % at 2.6 µM. 650,000 tested, 0.91% active. AID 1259374; in the data active = inhibition above about 50%
Target sequence (O75030 whole entry, looked up): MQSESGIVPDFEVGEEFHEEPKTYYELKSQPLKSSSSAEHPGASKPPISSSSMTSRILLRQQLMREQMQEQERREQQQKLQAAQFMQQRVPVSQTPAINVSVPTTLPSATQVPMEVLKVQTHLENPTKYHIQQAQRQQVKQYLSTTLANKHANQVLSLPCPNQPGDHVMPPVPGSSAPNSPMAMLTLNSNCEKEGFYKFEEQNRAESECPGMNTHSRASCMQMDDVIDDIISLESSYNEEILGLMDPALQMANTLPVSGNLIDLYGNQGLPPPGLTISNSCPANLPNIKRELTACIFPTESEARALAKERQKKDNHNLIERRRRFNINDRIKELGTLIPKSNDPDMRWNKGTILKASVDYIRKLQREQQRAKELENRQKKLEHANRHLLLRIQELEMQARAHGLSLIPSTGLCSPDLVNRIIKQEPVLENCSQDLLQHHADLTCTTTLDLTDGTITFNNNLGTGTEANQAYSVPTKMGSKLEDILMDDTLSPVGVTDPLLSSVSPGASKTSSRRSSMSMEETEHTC
FBW7 act: human FBW7 E3 ligase activation, primary screen. normalized activity (activation), % at 26.1 µM. AID 1259310. Q969H0. AlphaScreen FBW7–phospho-cyclin E peptide binding, activator screen. 650,000 tested, 0.13% active; in the data active = normalized activity above about 1.9%;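 also: purified mutant Fbw7 with reduced substrate affinity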
GPR151 activ: activates the human receptor GPR151; PathHunter beta-arrestin GPR151 cells, luminescence; activation, % at 11.2 µM; 650,000 tested, 1% active; in the data active = activation above about 4.9%
MITF confirm: human MITF inhibition, confirmation; 4,700 tested, 16% active; AlphaScreen MITF homodimerization, biotin/His-MITF beads; inhibition, % at 2.6 µM; AID 1259372; shares compounds with MITF inh;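 active = inhibition above a cutoff derived from the DMSO control wells, cut at about 28% in these data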;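 also: inhibitors lower the bead chemiluminescence by keeping MITF from dimerizing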
AlphaScreen DR: AlphaScreen optical interference, dose response counter-screen; shares compounds with MITF inh; AlphaScreen optical interference counterscreen, cell-free; IC50, µM; 480 tested, 6% active; call rule not given here
AS interf ctr: optically interferes with AlphaScreen signal | shares compounds with MITF inh | LysRS AlphaScreen counterscreen, signal interference, triplicate | inhibition, % at 2.6 µM | 4,700 tested, 7.6% active;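 active = inhibition above a cutoff derived from the DMSO control wells, cut at about 30% in these data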
A number is an active result; . = inactive; / = not tested or not shown. Sampled rows, rich in hits. Any-hit rate of the full collection: about 3.5%.

SMILES	TEAD-YAP inh	MITF inh	FBW7 act	GPR151 activ	MITF confirm	AS interf ctr	others
CC1CCc2cc(F)ccc2N1C(=O)Cn1c2ccccc2c(=O)c2ccccc21 (stereo not drawn)	.	.	.	.	/	/
COC(=O)CN1CCN(Cc2nc3ccccc3[nH]2)CC1	.	52	.	.	.	.
Fc1cccc(-c2nc3ccccc3[nH]2)c1	.	.	.	.	/	/
COc1ccc(N2C(=O)C3CCCCC3C2=O)cc1NC(=O)c1ccc(Cl)cc1Cl (stereo not drawn)	.	76	.	.	.	.
CC(=O)Nc1ccc(OS(=O)(=O)c2ccccc2[N+](=O)[O-])cc1	.	55.9	.	.	.	.
CCOC1(OCC)N=C(N)C2(C#N)C(c3ccc(OC)cc3)C12C#N (stereo not drawn)	.	.	.	.	/	/
Cc1cc(C)n2nc(C(=O)Nc3ccc(Br)c(C)c3)nc2n1	.	51	.	.	.	.
CNC(=O)/C(C#N)=C\c1cc(C)n(-c2ccc(N3CCOCC3)cc2)c1C	.	.	.	.	/	/
C=CCc1cc(C)ccc1OCCN1CCN(C)CC1	.	57	.	.	.	.
CN(C(=O)CN1C(=O)COc2c1cc(Cl)c1cccnc21)C1CCCCC1	.	.	.	.	/	/
Cc1cc(OCCN2CCOCC2)ccc1[N+](=O)[O-]	.	60.4	.	.	.	.
COC(=O)c1ccc(C(=O)Nc2ccc(N3C(=O)c4ccccc4C3=O)cc2)cc1	.	.	.	.	/	/
CS(=O)(=O)N1CCN(Cc2ccccc2C(F)(F)F)CC1	.	71	.	.	.	.
COc1cc(NC(=O)c2cccc(-c3ccc(N4CCOCC4)nc3)c2)cc(OC)c1OC	.	.	.	.	/	/
CCOc1ccc(OCCCCN2CCNCC2)cc1	.	65	.	.	.	.
CCOC(=O)/C(C#N)=C/c1ccc(OC(=O)c2ccccn2)cc1	.	60.5	.	.	.	53.8
COc1ccc(C(=O)C2CCN(C(=S)NCC3CCCO3)CC2)cc1 (stereo not drawn)	.	85	.	.	.	.
CN(Cc1ccccc1)C(=O)c1cc(-c2ccccc2O)no1	.	.	.	.	/	/
Clc1ccc(OCC#CCn2ccnc2)cc1	.	58.3	.	.	.	.
COc1cc(OC)cc(C(=O)N2CCN(Cc3ccccc3C(F)(F)F)CC2)c1	.	62.2	.	.	.	.
COc1ccc(CN2CCC(C(=O)N3CCOCC3)CC2)c(OC)c1	.	56.1	.	.	.	.
CC(C)n1cnc2c(NCCc3ccc(O)cc3)nc(-c3ccc(C(=O)NC4CC4)cc3)nc21	.	.	.	.	/	/
COc1ccc([N+](=O)[O-])cc1NC(=O)c1cnc(N2CCN(c3ccccn3)CC2)c2ccccc12	.	.	.	.	/	/
N#C/C(=C/Nc1ccccc1F)c1nc(-c2ccc([N+](=O)[O-])cc2)cs1	.	67.5	.	.	.	.
CC1CCCC(N2CCN(Cc3cccc(Cl)c3)CC2)C1 (stereo not drawn)	.	67	.	.	.	.
SMILES	TEAD-YAP inh	MITF inh	FBW7 act	GPR151 activ	MITF confirm	AS interf ctr	others
COc1cccc(CN2CCCC(C(=O)N3CCCCC3)C2)c1 (stereo not drawn)	.	69.3	.	.	.	.
CC(=O)N(CC1CC1)C1CCN(Cc2ccncc2)CC1	.	.	.	.	/	/
CCn1c(C)nc2cc(C(=O)NNC(=O)COc3cccc(Br)c3)ccc21	.	86	.	.	.	.
O=C1COc2cc(S(=O)(=O)Nc3ccc(C(F)(F)F)cc3)ccc2N1	.	.	.	.	/	/
O=C(c1cccc2ccccc12)N1CCN(Cc2nc3ccccc3[nH]2)CC1	.	59	.	.	.	.
O=C(NC1CC1)c1ccnc(-c2ccc(N3CCOCC3)nc2)c1	.	.	.	.	/	/
Cc1ccnc(Nc2ccc(NCCNC(=O)c3ccc(F)cc3)nn2)c1	.	56	.	.	61	94
COCCCN1C(=O)C2C(C(=O)Nc3ccc(Cl)cc3)C3C=CC2(O3)C1C(=O)NC1CCCCC1 (stereo not drawn)	.	.	.	.	/	/
COc1ccc(CN2CCCC2)c(OC)c1	.	.	.	.	/	/
C[C@@H]1CN(C(=O)c2nc3ccc(Cl)cn3c2CN2CCc3ccccc3C2)C[C@H](C)O1	.	.	.	.	/	/
NC(=O)c1cccn1Cc1cccc(Cl)c1	.	.	.	.	/	/
C=CCN1C(=O)/C(=C\c2ccc(-c3ccc(C(=O)O)cc3)o2)C(=O)NC1=S	.	.	.	.	/	/
